Reference: the supplement of paper PMC6897291
Structures can show the parent of a compound that is named as a salt.

Key:
U-2932 [1] = assay: growth inhibition by drug alone (1 - RLU/untreated control) (fraction); higher = stronger inhibition; details: 177Lu-lilotomab satetraxetan 0 ug/ml
Method in brief: (§1)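 Plates pre-printed with the Selleck Cambridge Cancer Compound library at 10/100 nM (RIVA) or 10/1,000 nM (U-2932) received 3,000 cells/well. These cells had been washed after 18 h untreated or with a radiolabelled anti-CD37 antibody conjugate (~600 MBq/mg; 0.5 µg/ml RIVA, 1 µg/ml U-2932). Growth inhibition was obtained from RealTime-Glo luminescence in relation to untreated no-drug wells. Each daily read from day 3, taken after 1 h at 37°C, was converted as 1 − RLU/mean of 48 such wells per plate.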

RIVA [2] = assay: as above; details: 177Lu-lilotomab satetraxetan 0 ug/ml
Method in brief: as §1

U-2932 [3] = assay: growth inhibition by drug plus 177Lu-lilotomab satetraxetan (1 - RLU/untreated control) (fraction); higher = stronger inhibition; details: 177Lu-lilotomab satetraxetan 1 ug/ml
Method in brief: as §1

RIVA [4] = assay: as above; details: 177Lu-lilotomab satetraxetan 0.5 ug/ml
Method in brief: as §1

SMILES | growth inhibition by drug alone (U-2932 [1]; 10 nM, time (day): 3) | growth inhibition by drug alone (U-2932 [1]; 10 nM, time (day): 4) | growth inhibition by drug alone (U-2932 [1]; 10 nM, time (day): 5) | growth inhibition by drug alone (U-2932 [1]; 10 nM, time (day): 6) | growth inhibition by drug alone (U-2932 [1]; 1000 nM, time (day): 3) | growth inhibition by drug alone (U-2932 [1]; 1000 nM, time (day): 4) | growth inhibition by drug alone (U-2932 [1]; 1000 nM, time (day): 5) | growth inhibition by drug alone (U-2932 [1]; 1000 nM, time (day): 6) | growth inhibition by drug alone (RIVA [2]; 10 nM, time (day): 3) | growth inhibition by drug alone (RIVA [2]; 10 nM, time (day): 4) | growth inhibition by drug alone (RIVA [2]; 10 nM, time (day): 5) | growth inhibition by drug alone (RIVA [2]; 10 nM, time (day): 6) | growth inhibition by drug alone (RIVA [2]; 100 nM, time (day): 3) | growth inhibition by drug alone (RIVA [2]; 100 nM, time (day): 4) | growth inhibition by drug alone (RIVA [2]; 100 nM, time (day): 5) | growth inhibition by drug alone (RIVA [2]; 100 nM, time (day): 6) | growth inhibition by drug plus 177Lu-lilotomab satetraxetan (U-2932 [3]; 10 nM, time (day): 3) | growth inhibition by drug plus 177Lu-lilotomab satetraxetan (U-2932 [3]; 10 nM, time (day): 4) | growth inhibition by drug plus 177Lu-lilotomab satetraxetan (U-2932 [3]; 10 nM, time (day): 5) | growth inhibition by drug plus 177Lu-lilotomab satetraxetan (U-2932 [3]; 10 nM, time (day): 6) | growth inhibition by drug plus 177Lu-lilotomab satetraxetan (U-2932 [3]; 1000 nM, time (day): 3) | growth inhibition by drug plus 177Lu-lilotomab satetraxetan (U-2932 [3]; 1000 nM, time (day): 4) | growth inhibition by drug plus 177Lu-lilotomab satetraxetan (U-2932 [3]; 1000 nM, time (day): 5) | growth inhibition by drug plus 177Lu-lilotomab satetraxetan (U-2932 [3]; 1000 nM, time (day): 6) | growth inhibition by drug plus 177Lu-lilotomab satetraxetan (RIVA [4]; 10 nM, time (day): 3) | growth inhibition by drug plus 177Lu-lilotomab satetraxetan (RIVA [4]; 10 nM, time (day): 4) | growth inhibition by drug plus 177Lu-lilotomab satetraxetan (RIVA [4]; 10 nM, time (day): 5) | growth inhibition by drug plus 177Lu-lilotomab satetraxetan (RIVA [4]; 10 nM, time (day): 6) | growth inhibition by drug plus 177Lu-lilotomab satetraxetan (RIVA [4]; 100 nM, time (day): 3) | growth inhibition by drug plus 177Lu-lilotomab satetraxetan (RIVA [4]; 100 nM, time (day): 4) | growth inhibition by drug plus 177Lu-lilotomab satetraxetan (RIVA [4]; 100 nM, time (day): 5) | growth inhibition by drug plus 177Lu-lilotomab satetraxetan (RIVA [4]; 100 nM, time (day): 6)
C=C1/C(=C\C=C2/CCC[C@]3(C)[C@@H]([C@H](C)/C=C/[C@H](C)C(C)C)CC[C@@H]23)C[C@@H](O)C[C@@H]1O [Doxercalciferol (Hectorol)] | 0.174 | 0.125 | 0.0899 | 0.0598 | 0.106 | 0.132 | 0.147 | 0.128 | 0.187 | 0.183 | 0.177 | 0.0541 | 0.0648 | 0.127 | 0.103 | 0.0636 | 0.15 | 0.183 | 0.229 | 0.36 | 0.0716 | 0.176 | 0.182 | 0.287 | 0.484 | 0.601 | 0.615 | 0.639 | 0.47 | 0.55 | 0.563 | 0.571
Cc1nc(N)sc1-c1ccnc(Nc2ccc(N3CCOCC3)cc2)n1 | 0.00864 | -0.0087 | -0.0373 | -0.101 | 0.0735 | 0.00717 | 0.0172 | 0.253 | -0.0458 | -0.131 | -0.156 | -0.327 | -0.0826 | -0.139 | -0.133 | -0.233 | -0.0148 | 0.00212 | 0.025 | 0.0655 | 0.0555 | 0.0326 | 0.0942 | 0.374 | 0.375 | 0.481 | 0.505 | 0.525 | 0.398 | 0.486 | 0.498 | 0.487
Cc1csc(-c2nnc(Nc3ccc(Oc4ncccc4-c4ccnc(N)n4)cc3)c3ccccc23)c1 | 0.0562 | -0.00651 | 0.0489 | 0.269 | 0.102 | 0.112 | 0.103 | 0.252 | 0.0279 | -0.0253 | 0.0704 | 0.206 | -0.211 | -0.208 | -0.145 | -0.0126 | 0.0788 | 0.121 | 0.207 | 0.449 | 0.271 | 0.306 | 0.344 | 0.538 | 0.482 | 0.52 | 0.572 | 0.659 | 0.496 | 0.552 | 0.581 | 0.676
CC/C(=C(\c1ccccc1)c1ccc(OCCN(C)C)cc1)c1ccccc1 [Tamoxifen Citrate (Nolvadex)] | 0.0699 | 0.0582 | -0.0313 | -0.0576 | 0.106 | 0.0715 | -0.0226 | 0.0641 | 0.0612 | 0.0931 | 0.0782 | -0.0872 | 0.551 | 0.381 | 0.352 | 0.322 | 0.0801 | 0.126 | 0.2 | 0.206 | 0.075 | 0.103 | 0.172 | 0.27 | 0.602 | 0.651 | 0.667 | 0.656 | 0.78 | 0.78 | 0.788 | 0.802
CCOC(=O)C1=C[C@]2(CC)CCCN3CCc4c(n1c1ccccc41)[C@@H]32 [Vinpocetine (Cavinton)] | -0.0944 | -0.0619 | -0.0289 | 0.127 | 0.0303 | 0.0355 | 0.0149 | 0.00297 | -0.107 | -0.13 | -0.129 | -0.167 | 0.0294 | -0.03 | -0.0621 | -0.112 | -0.0659 | -0.0355 | -0.00313 | 0.159 | 0.000715 | 0.0172 | 0.0304 | 0.134 | 0.457 | 0.533 | 0.549 | 0.545 | 0.362 | 0.396 | 0.4 | 0.377
CC1=C(/C=C/C(C)=C/C=C/C(C)=C/C(=O)Nc2ccc(O)cc2)C(C)(C)CCC1 [Fenretinide] | 0.0635 | 0.0202 | -0.0163 | -0.136 | 0.757 | 0.403 | 0.216 | 0.00716 | -0.0432 | -0.0451 | -0.13 | -0.456 | -0.388 | -0.302 | -0.337 | -0.461 | 0.0221 | 0.0894 | 0.138 | 0.148 | 0.704 | 0.374 | 0.313 | 0.295 | 0.515 | 0.573 | 0.583 | 0.583 | 0.435 | 0.504 | 0.521 | 0.541
CN(C)CCCCSC(=N)N | 0.0803 | 0.0562 | -0.0181 | -0.016 | -0.0315 | 0.00953 | -0.0703 | -0.245 | -0.0402 | -0.0677 | -0.106 | -0.316 | -0.0334 | -0.0664 | -0.0858 | -0.22 | 0.0342 | 0.0372 | 0.0384 | 0.0444 | -0.0939 | 0.0263 | -0.0236 | -0.0661 | 0.357 | 0.498 | 0.532 | 0.544 | 0.259 | 0.415 | 0.415 | 0.398
